Laboratory results published in PubChem BioAssay (NCI).
This is part of a sample that, as a whole, favours compounds with a hit. Of some 79,000 tested, about 15% had one in any assay. Values without a mark were called inactive. Calls of active or inactive are those of the source. Rule as the data show it: active = growth inhibition above about 70%; inactive = the rest.

Test: NCI Yeast Anticancer Drug Screen. Data for the bub3 strain (AID 167)
Conditions: S. cerevisiae bub3 mutant strain, at 50.0 µM, hits give high values
In short: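 Growth of a checkpoint-deficient yeast mutant is measured after compound exposure. Values represent inhibition relative to vehicle.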

| SMILES | growth inhibition |
| --- | --- |
| O=[N+]([O-])c1ccc(N2N=NC(CN3CCOCC3)C2N2CCOCC2)cc1 (stereo not drawn) | 7.85% |
| FC(F)(F)c1ccccc1NC(=S)SCc1ccco1 | 81.3% (active) |
| O=C(c1ccc(Cl)cc1)C1N=NCC1c1ccccc1 (stereo not drawn) | 87% (active) |
| COc1cc(C2c3cc4c(cc3[C@@H](OCCN)[C@H]3COC(=O)C23)OCO4)cc(OC)c1O (stereo partly drawn) | 49.5% |
| CC(C)(C)c1cc2c(c(C(C)(C)C)c1O)CC(=O)O2 | 72.5% (active) |
| CCCCCCCCCCCCCCCCCCSSCCCCCCCCCCCCCCCCCC | 15.6% |
| c1ccc2c(c1)OCC(CNCCNCC1COc3ccccc3O1)O2 (stereo not drawn) | 58.3% |
| CC(=O)C(C(C)=O)C1C=CC=CC=C1 | 92.5% (active) |
| c1ccc2c(c1)ccc1c[n+]3c4ccccc4ccc3n12 | 73.4% (active) |
| CC(=O)C(=C(I)I)c1ccccc1 | 33.4% |
| O=C1c2ccccc2CN1Cc1ccc(Cl)c(Cl)c1 | 79.4% (active) |
| CC1CC(N)=NC1C(=O)NCCC#N (stereo not drawn) | 62.6% |
| CC(=O)CC(C)=NCCN=C(C)CC(C)=O.[Pd] | 76.2% (active) |
| CCOc1ccccc1NC1=C(Cl)C(=O)c2ccccc2C1=O | 97.8% (active) |
| CCN1C2=NCCN2S(=O)(=O)c2ccccc21 | -22.1% |
| O=C(Cc1nc2ccccc2s1)C(=O)Nc1ccc(Cl)cc1 | 63.5% |
| O=C(CCn1[nH]c(=O)c(Cl)c(Cl)c1=O)NNc1ccc([N+](=O)[O-])cc1[N+](=O)[O-] | 26.2% |
| COc1cccc(C2c3cc4c(cc3OC(NNc3ccccc3)C2C)OCO4)c1OC (stereo not drawn) | 34.2% |
| COc1ccc(-c2cc3ccccc3c(=O)n2Cc2ccccc2)cc1 | 89.3% (active) |
| CN(C)CCCNCC(=O)Nc1ccc(S(=O)(=O)c2ccc(NC(=O)CNCCCN(C)C)cc2)cc1 | 30.2% |

| SMILES | growth inhibition |
| --- | --- |
| O=C1NN=C(c2ccc(Cl)cc2)CC1C1C(=O)N(c2ccccc2)N=C1c1ccccc1 (stereo not drawn) | 97.8% (active) |
| Cc1ccc(S(=O)(=O)NCCSSCCNS(=O)(=O)c2ccc(C)cc2)cc1 | 94.3% (active) |
| O=C(CC(=O)c1ccccc1)CC(=O)c1ccccc1Br | 68.7% |
| Nc1ncc2ccccc2c1-c1ccc(NC(=O)CCCl)cc1 | 21.6% |
| CC1=NC(=Cc2cccc(Cl)c2)C(=O)N1n1c(-c2ccccc2)nc2ccccc2c1=O | 74.7% (active) |
| CCCOC(=O)CCCC(=O)N(CC)CC | -0.6% |
| C=C1C(=O)[C@@]23CC[C@H]4[C@@](C)(CCC[C@@]4(C)C(=O)OC)[C@@H]2CC[C@]1(O)C3 | 93.7% (active) |
| CCCCN(CCCC)CCC(=O)c1ccc2c(ccc3ccccc32)c1 | 99% (active) |
| CC1CCC2(C)C(CC=C(C=O)C2(O)C=O)C12CO2 (stereo not drawn) | 93.8% (active) |
| CN(C)CC1CC/C(=C\c2ccc(Cl)c(Cl)c2)C1=O (stereo not drawn) | 91.5% (active) |
| CCS(=O)(=O)c1ccc(NC(=O)OC2CCCCCCC2)cc1 | 95.2% (active) |
| CC(=O)OC1CCCCCCCCCCC12OCCO2 (stereo not drawn) | 83% (active) |
| CC(=O)OCc1cc2c(s1)C(=O)c1sccc1C2=O | 88.7% (active) |
| O=C1C=CC(=O)c2nc3ccccc3nc21 | 90.1% (active) |
| Cc1ccccc1C1c2c(C)cccc2C(=O)CC1CC(=O)O (stereo not drawn) | 70% (active) |
| CCOC(=O)c1c(N)sc2c1CCCCC2 | 50.4% |
| CCCCC(O)CCCC | 64.2% |
| Nc1nn2c(C(Br)Br)cc(C(Br)Br)nc2c1[N+](=O)[O-] | 99.5% (active) |
| COC(=O)c1n[nH]c(C(C)C)c1N=NN(C)C | 98.3% (active) |

Test: NCI Yeast Anticancer Drug Screen. Data for the mlh1 rad18 strain (AID 175)
Conditions: S. cerevisiae mlh1 rad18 strain growth inhibition; at 5.0 µM (retest, dose inferred, filed as 0.5); hits give high values
In short: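 Test agents were incubated with a yeast strain of defined genotype (DNA damage repair defect). Inhibition of growth was derived by comparison with vehicle-exposed cultures.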

| SMILES | growth inhibition |
| --- | --- |
| O=[N+]([O-])c1ccc(N2N=NC(CN3CCOCC3)C2N2CCOCC2)cc1 (stereo not drawn) | 3% |
| FC(F)(F)c1ccccc1NC(=S)SCc1ccco1 | -2% |
| O=C(c1ccc(Cl)cc1)C1N=NCC1c1ccccc1 (stereo not drawn) | -8% |
| COc1cc(C2c3cc4c(cc3[C@@H](OCCN)[C@H]3COC(=O)C23)OCO4)cc(OC)c1O (stereo partly drawn) | 19% |
| CC(C)(C)c1cc2c(c(C(C)(C)C)c1O)CC(=O)O2 | -3% |
| CCCCCCCCCCCCCCCCCCSSCCCCCCCCCCCCCCCCCC | -3% |
| c1ccc2c(c1)OCC(CNCCNCC1COc3ccccc3O1)O2 (stereo not drawn) | 75% (active) |
| CC(=O)C(C(C)=O)C1C=CC=CC=C1 | -139% |
| c1ccc2c(c1)ccc1c[n+]3c4ccccc4ccc3n12 | 56% |
| CC(=O)C(=C(I)I)c1ccccc1 | -28% |
| O=C1c2ccccc2CN1Cc1ccc(Cl)c(Cl)c1 | -2% |
| CC1CC(N)=NC1C(=O)NCCC#N (stereo not drawn) | 30% |
| CC(=O)CC(C)=NCCN=C(C)CC(C)=O.[Pd] | -9% |
| CCOc1ccccc1NC1=C(Cl)C(=O)c2ccccc2C1=O | 99% (active) |
| CCN1C2=NCCN2S(=O)(=O)c2ccccc21 | 20% |
| O=C(Cc1nc2ccccc2s1)C(=O)Nc1ccc(Cl)cc1 | 1% |
| O=C(CCn1[nH]c(=O)c(Cl)c(Cl)c1=O)NNc1ccc([N+](=O)[O-])cc1[N+](=O)[O-] | 2% |
| COc1cccc(C2c3cc4c(cc3OC(NNc3ccccc3)C2C)OCO4)c1OC (stereo not drawn) | 24% |
| COc1ccc(-c2cc3ccccc3c(=O)n2Cc2ccccc2)cc1 | 11% |
| CN(C)CCCNCC(=O)Nc1ccc(S(=O)(=O)c2ccc(NC(=O)CNCCCN(C)C)cc2)cc1 | 3% |

| SMILES | growth inhibition |
| --- | --- |
| O=C1NN=C(c2ccc(Cl)cc2)CC1C1C(=O)N(c2ccccc2)N=C1c1ccccc1 (stereo not drawn) | 97% (active) |
| Cc1ccc(S(=O)(=O)NCCSSCCNS(=O)(=O)c2ccc(C)cc2)cc1 | 1% |
| O=C(CC(=O)c1ccccc1)CC(=O)c1ccccc1Br | 1% |
| Nc1ncc2ccccc2c1-c1ccc(NC(=O)CCCl)cc1 | -2% |
| CC1=NC(=Cc2cccc(Cl)c2)C(=O)N1n1c(-c2ccccc2)nc2ccccc2c1=O | 11% |
| CCCOC(=O)CCCC(=O)N(CC)CC | -5% |
| C=C1C(=O)[C@@]23CC[C@H]4[C@@](C)(CCC[C@@]4(C)C(=O)OC)[C@@H]2CC[C@]1(O)C3 | 92% (active) |
| CCCCN(CCCC)CCC(=O)c1ccc2c(ccc3ccccc32)c1 | 12% |
| CC1CCC2(C)C(CC=C(C=O)C2(O)C=O)C12CO2 (stereo not drawn) | 99% (active) |
| CN(C)CC1CC/C(=C\c2ccc(Cl)c(Cl)c2)C1=O (stereo not drawn) | 84% (active) |
| CCS(=O)(=O)c1ccc(NC(=O)OC2CCCCCCC2)cc1 | 6% |
| CC(=O)OC1CCCCCCCCCCC12OCCO2 (stereo not drawn) | 10% |
| CC(=O)OCc1cc2c(s1)C(=O)c1sccc1C2=O | 24% |
| O=C1C=CC(=O)c2nc3ccccc3nc21 | 16% |
| Cc1ccccc1C1c2c(C)cccc2C(=O)CC1CC(=O)O (stereo not drawn) | 8% |
| CCOC(=O)c1c(N)sc2c1CCCCC2 | -142% |
| CCCCC(O)CCCC | 31% |
| Nc1nn2c(C(Br)Br)cc(C(Br)Br)nc2c1[N+](=O)[O-] | 100% (active) |
| COC(=O)c1n[nH]c(C(C)C)c1N=NN(C)C | -77% |
